Inconclusive results are not listed. Activity calls are given as the source filed them. The calls were made as follows: active = hit-call score of the fitted dose curve at least 0.9, where 1 is the maximum; inconclusive = response in the unintended direction; inactive = score below 0.9.

Sequence of Estrogen receptor beta (Homo sapiens) (Q92731 whole entry, looked up, the tested form may be a part): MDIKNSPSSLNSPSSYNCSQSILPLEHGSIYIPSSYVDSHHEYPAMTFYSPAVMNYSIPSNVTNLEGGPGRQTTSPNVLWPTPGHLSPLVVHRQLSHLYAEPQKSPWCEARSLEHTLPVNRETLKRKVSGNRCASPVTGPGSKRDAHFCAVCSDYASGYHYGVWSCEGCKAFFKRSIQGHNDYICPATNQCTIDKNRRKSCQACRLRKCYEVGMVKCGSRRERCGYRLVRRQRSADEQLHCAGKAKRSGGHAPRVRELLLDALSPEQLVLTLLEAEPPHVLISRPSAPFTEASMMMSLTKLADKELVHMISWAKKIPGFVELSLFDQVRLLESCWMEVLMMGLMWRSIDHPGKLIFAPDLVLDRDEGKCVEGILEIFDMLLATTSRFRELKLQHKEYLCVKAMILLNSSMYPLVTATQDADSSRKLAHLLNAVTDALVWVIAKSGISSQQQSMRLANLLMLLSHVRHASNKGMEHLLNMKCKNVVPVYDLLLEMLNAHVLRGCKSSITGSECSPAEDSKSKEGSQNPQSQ
Sequence of Androgen Receptor/SRC-1 Co-activator, AR (gene 367) (P10275 whole entry, looked up, the tested form may be a part): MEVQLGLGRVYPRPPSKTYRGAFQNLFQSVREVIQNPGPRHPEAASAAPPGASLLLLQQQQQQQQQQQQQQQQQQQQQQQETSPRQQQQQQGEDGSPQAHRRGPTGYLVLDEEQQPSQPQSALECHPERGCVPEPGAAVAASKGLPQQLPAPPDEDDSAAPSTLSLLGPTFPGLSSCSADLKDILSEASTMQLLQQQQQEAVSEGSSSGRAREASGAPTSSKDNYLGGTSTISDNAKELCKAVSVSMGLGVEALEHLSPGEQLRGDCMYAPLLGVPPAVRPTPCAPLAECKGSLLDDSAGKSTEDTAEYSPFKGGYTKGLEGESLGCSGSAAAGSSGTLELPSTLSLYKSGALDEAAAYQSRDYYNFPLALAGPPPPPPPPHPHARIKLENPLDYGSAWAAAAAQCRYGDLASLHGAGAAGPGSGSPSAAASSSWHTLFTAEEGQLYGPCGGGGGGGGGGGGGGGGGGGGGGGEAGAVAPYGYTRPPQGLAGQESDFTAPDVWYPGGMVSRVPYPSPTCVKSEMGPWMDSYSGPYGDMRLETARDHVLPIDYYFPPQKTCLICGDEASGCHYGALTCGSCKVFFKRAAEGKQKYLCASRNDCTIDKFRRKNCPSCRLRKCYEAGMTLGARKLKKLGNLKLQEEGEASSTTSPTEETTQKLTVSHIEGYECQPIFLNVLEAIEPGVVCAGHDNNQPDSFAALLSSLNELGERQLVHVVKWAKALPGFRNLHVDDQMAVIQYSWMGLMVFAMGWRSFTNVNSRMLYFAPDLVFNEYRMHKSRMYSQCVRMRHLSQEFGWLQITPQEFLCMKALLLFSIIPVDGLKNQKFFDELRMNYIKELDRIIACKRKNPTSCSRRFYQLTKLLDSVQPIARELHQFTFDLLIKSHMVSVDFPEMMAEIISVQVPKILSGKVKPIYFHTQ

The first test deals with Androgen Receptor/SRC-1 Co-activator, AR (gene 367) (UniProt P10275). The test is described as follows: OT_AR_ARSRC1_0960: Odyssey Thera (OT) 16-hour HEK293T Protein-Complementation Assay for Androgen Receptor/SRC-1 Co-activator (AID 2283353).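 Also: actives raise the signal above DMSO so potency reflects increased AR and SRC-1 complex.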 In short, it runs like this:
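Sixteen-hour cell assay: Venus halves fused to AR and SRC-1 in HEK293T report binding. Images at 488/635 nm give an N/C ratio in the 488 nm channel over ≥400 cells, analysed as signal increase over DMSO.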
Take `C[Si](O[Si](C)(C)C)O[Si](C)(C)C`: the result was inactive.
Take `CCCCC(CC)COC(=O)/C=C\C(=O)OCC(CC)CCCC` (centres undefined): the concentration at half-maximal activity (AC50) is 75.5 µM (active).
Turning to `COc1ccc(O)cc1`, the outcome was inactive.
Regarding `CCCCCCCCCCCCCCCC(=O)OC[C@H](O)[C@H]1OC(=O)C(O)=C1O`, the molecule was called inactive.
On the same count and under the same terms, as for `O=C[C@@H](O)[C@H](O)[C@H](O)CO`, the entry is “inactive”.

A further test concerns the target Estrogen receptor beta (Homo sapiens) (UniProt Q92731). Description: OT_ER_ERbERb_0480: Odyssey Thera (OT) 8-hour HEK293T Protein-Complementation Assay for Estrogen Receptor-beta/-beta Homodimer (AID 2283357).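 Also: active means signal gain over DMSO baseline.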 Put shortly:
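Homodimerization of ER-beta LBD measured by protein-fragment complementation in HEK293T; 8 h dosing; fixed, Draq5 counterstain; fluorescence intensity gain over DMSO baseline, positive fitting direction; laser scanning cytometry.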
As to `C=CCOc1nc(OCC=C)nc(OCC=C)n1`, the call was inactive.
Same read-out and setting: for `CC(C)CCCCCCCOC(=O)c1ccc(C(=O)OCCCCCCCC(C)C)c(C(=O)OCCCCCCCC(C)C)c1` the value was “inactive”; for `CCCCCOC(=O)CCC`, “inactive”; for `C=CC[N+](C)(C)CC=C`, “inactive”.
Same read-out and setting: as for `C[Si](O[Si](C)(C)C)O[Si](C)(C)C`, the entry is “inactive”; as for `C=CC(C)(O)CCC=C(C)CCC=C(C)C` (centres undefined), “inactive”; as for `CC(C)(C#N)c1cc(Cn2cncn2)cc(C(C)(C)C#N)c1`, “inactive”.
Still for that read-out and setting: as for `CCCCCCCCCCCCCCCCCC(=O)OCC(CC)CCCC` (centres undefined), the entry is “inactive”; as for `CCCCCCCCCCCCCCCC(=O)O`, “inactive”.
Consider `CC(C)=CCCC(C)=CCCC(C)=CCO`, for which the molecule was classed as inactive.
The same measure, in the same setting: as for `CCCCC(CC)COC(=O)/C=C\C(=O)OCC(CC)CCCC` (centres undefined), the entry is “inactive”; as for `CCC(=O)/C=C/C1C(C)=CCCC1(C)C` (centres undefined), “inactive”; as for `COc1ccc(O)cc1`, “inactive”.
In the case of `CC(C)=CCC[C@](C)(O)[C@@H]1CC=C(C)CC1`, the molecule was classed as inactive.
The same measure, in the same setting: for `O=C(O)CCCCCCCC(=O)O` the value was “inactive”; for `O=C(O)c1ccc([N+](=O)[O-])cc1`, “inactive”.
On to `O=C(Oc1ccccc1)c1ccc(O)cc1`, for which the half-maximal activity concentration (AC50) was 2.42 µM (active).
In the case of `COc1c(Cl)c(Cl)c(Cl)c(Cl)c1Cl`, the half-maximal activity concentration (AC50) is 41.8 µM (active).
Consider `OC1OC[C@@H](O)[C@H](O)[C@H]1O` (some centres undefined), for which the result was inactive.

As a reminder, the AC50 is the midpoint of the concentration-response curve, whichever way the signal moves.

For the origin of these results see PubChem BioAssay (EPA / NIEHS).
